From PubChem BioAssay (Tox21) come the findings set out here.

The nature of assay [1]: qHTS RealTime-Glo MT Cell Viability Assay in HepG2 cells - 8 hour (AID 1224873). Also: nearly all actives have a fitted effect of over 55% in size. Also: potency is read from the fitted curve at half-maximal effect. In a few lines:
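Real-time viability: cells seeded at 600 per well together with NanoLuc and cell-permeant prosubstrate, compounds added after 5 h incubation. Luminescence tracked at 0, 8, 16, 24, 32 and 40 h of exposure.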
On the technique in general: qHTS replaces the single test concentration by a dilution series.

Assay [2] can be described thus: qHTS RealTime-Glo MT Cell Viability Assay in HEK293 cells - 40 hour (AID 1224874). Also: nearly all actives have a fitted effect of over 50% in size. Also: potency is read from the fitted curve at half-maximal effect. The conditions noted are these: RealTime-Glo luminescence; max response: active compounds read low. Put shortly: (§1)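 Viable HEK293 cells reduce a cell-permeant prosubstrate; the product diffuses out and is consumed by NanoLuc in the medium to give light. Compounds went in after a 5 h incubation and plates were read over the treatment course.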

Assay [3] is described as follows: A CellTox Green Cytotoxicity Assay to monitor cytotoxicity in HEK293 cells - 24 hour (AID 1224875). Also: nearly all actives have a fitted effect of over 45% in size. Also: potency is read from the fitted curve at half-maximal effect. Put shortly: (§2)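 Fluorescence intensity, read at 0, 8, 16, 24, 32 and 40 h of compound treatment, reflected dye binding to DNA of dead HEK293 cells; compounds (23 nL, DMSO) were added 5 h after plating cells with reagent.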
The nature of assay [4]: A CellTox Green Cytotoxicity Assay to monitor cytotoxicity in HepG2 cells - 16 hour (AID 1224876). Also: nearly all actives have a fitted effect of over 45% in size. Also: potency is read from the fitted curve at half-maximal effect. Put shortly:
(§3)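 Using 1536-well format, dye-containing HepG2 suspension was seeded, allowed 5 h at 37 C/5% CO2, dosed by pintool with compounds, positive and negative controls, and imaged for fluorescence across 40 h.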

Assay [5] can be described thus: A CellTox Green Cytotoxicity Assay to monitor cytotoxicity in HepG2 cells - 40 hour (AID 1224879). Also: nearly all actives have a fitted effect of over 40% in size. Also: potency is read from the fitted curve at half-maximal effect. In a few lines: as §3
The nature of assay [6]: A CellTox Green Cytotoxicity Assay to monitor cytotoxicity in HEK293 cells - 32 hour (AID 1224881). Also: nearly all actives have a fitted effect of over 40% in size. Also: potency is read from the fitted curve at half-maximal effect. In a few lines:
as §2

Assay [7] in a line: A CellTox Green Cytotoxicity Assay to monitor cytotoxicity in HepG2 cells - 0 hour (AID 1224882). Also: nearly all actives have a fitted effect of over 35% in size. Also: potency is read from the fitted curve at half-maximal effect. Put shortly: as §3
Assay [8] is described as follows: qHTS RealTime-Glo MT Cell Viability Assay in HepG2 cells - 32 hour (AID 1224877). Also: nearly all actives have a fitted effect of over 55% in size. Also: potency is read from the fitted curve at half-maximal effect. In a few lines: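 Tox21 10K library screened in qHTS format on HepG2 cells carrying RealTime-Glo reagents. Compounds were added after a 5 h preincubation, and the luminescent signal from continuous culture was measured repeatedly during 40 h treatment.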
The nature of assay [9]: qHTS RealTime-Glo MT Cell Viability Assay in HEK293 cells - 0 hour (AID 1224880). Also: top concentration of the series differs between compounds; nearly all actives have a fitted effect of over 45% in size. In a few lines:
as §1

Assay [10] is described as follows: A CellTox Green Cytotoxicity Assay to monitor cytotoxicity in HepG2 cells - 24 hour (AID 1224878). Also: nearly all actives have a fitted effect of over 45% in size. Also: potency is read from the fitted curve at half-maximal effect. In a few lines:
as §3

A number with no mark means an inactive call. Inconclusive results are not listed. The source made the active and inactive calls. Calls follow the shape of the dose curve; as a rule, active = well fitted curve in the direction sought with a large enough effect in the repeat runs; inconclusive = weak or mixed curves; inactive = no such curve, though single readings can be large; an effect the other way counts as inactive or inconclusive.
% is scaled to controls: 0 for no effect and ±100 for the full control effect.

On to `O=C(Nc1cccc(C(F)(F)F)c1)c1cc(Br)cc(Br)c1O`, for which the Potency result in assay [1], in assay [3], in assay [4], in assay [6] and in assay [7] was “inactive” each time. The Potency is 3.89 µM (active) in assay [2] and 19.5 µM (active) in assay [5].
Consider `Clc1ccc2n[nH]nc2c1`, for which the Potency result in assay [1], in assay [3], in assay [4], in assay [8], in assay [5] and in assay [9] was “inactive” in each case. Besides, the Potency entry in assay [6] and in assay [7] was “inactive” in each case. Moreover, the max response in [2] is 4.16%.
For `CCC(N)(CO)CO`, the Potency entry in assay [1], in assay [3], in assay [4], in assay [8], in [5] and in assay [9] was “inactive” each time. For the same compound, the Potency result in assay [6] and in [7] was “inactive” in each case. In addition, the max response in assay [2] is 11.9%.
`COc1cccc(N)c1`: the Potency entry in assay [1], in [3], in assay [4], in assay [8], in [5] and in assay [9] was “inactive” throughout. Further, the Potency entry in [7] was “inactive”. For the same compound, the max response in assay [2] was -1.08%.
Consider `CCCCCCCC[N+](CCCCCCCC)(CCCCCCCC)CCCCCCCC`, for which the Potency was 24.5 µM (active) in [1]; 2.18 µM (active) in assay [2]; 15.5 µM (active) in assay [3]; 24.5 µM (active) in [4]; 24.5 µM (active) in [8]; 19.5 µM (active) in assay [10]. In addition, the Potency in [5] is 24.5 µM (active); in assay [6] it was 15.5 µM (active). In addition, in assay [7], the Potency result was “inactive”.
As for `COc1ccc(C(=O)/C(Br)=C\C(=O)O)cc1`, the Potency entry in [1], in assay [4], in assay [9] and in assay [7] was “inactive” in each case. Further, the Potency was 34.7 µM (active) in assay [2], 34.7 µM (active) in assay [3], 13.8 µM (active) in assay [5] and 30.9 µM (active) in assay [6].
Regarding `CCCCCCCC(=O)[O-].CCCCCCCC(=O)[O-].[Zn+2]`, the Potency entry in [1], in assay [3], in [8], in assay [10], in assay [5] and in assay [9] was “inactive” throughout. The Potency result in assay [6] was “inactive”. Further, the max response in assay [2] is 9.04%.
As for `N=C1N=C(N)c2ccccc21`, the Potency entry in assay [1], in [3], in assay [4], in assay [9], in assay [6] and in assay [7] was “inactive” each time. In addition, the results for the Potency in assay [2] and in assay [5] were 24.5 µM (active) and 43.6 µM (active), respectively.
Take `CSc1cnc(C)cn1`: the Potency entry in assay [1], in [8] and in assay [9] was “inactive” in each case. The max response in assay [2] is 7.94%. The Potency in [3] was 89.4 µM (active); in assay [10] it was 63.3 µM (active); in [5], 63.3 µM (active); in assay [6] it was 89.4 µM (active); in assay [7], 56.4 µM (active).
Consider `Cc1cccc(N(C)C(=S)Oc2ccc3c(c2)C2CCC3C2)c1` (stereo not drawn), for which the Potency result in assay [1], in assay [3], in assay [4], in assay [8], in assay [5] and in assay [9] was “inactive” throughout. Also, the Potency entry in assay [6] and in assay [7] was “inactive” throughout. Moreover, the max response in assay [2] was -13.2%.
For `CC(C)n1nc(-c2cc3cc(O)ccc3[nH]2)c2c(N)ncnc21`, the Potency result in assay [1], in [3], in assay [4], in assay [9], in [6] and in assay [7] was “inactive” each time. The Potency in assay [2] is 0.19 µM (active); in assay [5], 23.9 µM (active).
For the compound `C=CC(=O)OCC(CO)(COCC(COC(=O)C=C)(COC(=O)C=C)COC(=O)C=C)COC(=O)C=C`, the Potency in assay [1] was 3.42 µM (active); in assay [2], 2.42 µM (active); in assay [3], 54.3 µM (active); in [8], 3.84 µM (active); in assay [10] it was 48.4 µM (active); in assay [5] it was 15.3 µM (active). Also, the Potency in assay [6] is 43.1 µM (active). Besides, the Potency entry in [9] and in [7] was “inactive” each time.
On to `CN(C)[C@@H]1C(=O)C(C(N)=O)=C(O)[C@@]2(O)C(=O)C3=C(O)c4c(O)cccc4C[C@H]3C[C@@H]12`, for which the Potency result in [1], in [3], in assay [4], in [8], in [10] and in assay [5] was “inactive” each time. Further, the Potency entry in [9], in [6] and in assay [7] was “inactive” in each case. Also, the max response in assay [2] is 1.21%.
With `CC(C)(C)C(=O)OCOC(=O)[C@@H]1N2C(=O)[C@@H](NC(=O)[C@H](N)c3ccccc3)[C@H]2SC1(C)C`, the Potency entry in assay [1], in assay [3], in assay [4], in [8], in [5] and in assay [9] was “inactive” each time. Further, the Potency entry in assay [6] and in assay [7] was “inactive” in each case. In addition, in assay [2], the max response is 5.37%.
Consider `CCCCCCCC/C=C/CCCCCCCC1=NCCN1CCO`, for which the Potency in assay [1] was 43.6 µM (active); in assay [2], 19.5 µM (active); in assay [3] it was 24.5 µM (active); in assay [8], 15.5 µM (active); in [10], 13.8 µM (active); in assay [5], 12.3 µM (active). In assay [6], the Potency was 24.5 µM (active). For the same compound, in assay [7], the Potency entry is “inactive”.
Take `OC1(c2ccc(Cl)c(C(F)(F)F)c2)CCN(CCCC(c2ccc(F)cc2)c2ccc(F)cc2)CC1`: the Potency is 21.3 µM (active) in assay [1]; 9.52 µM (active) in [2]; 23.9 µM (active) in assay [3]; 8.49 µM (active) in [8]; 9.52 µM (active) in assay [10]; 6.74 µM (active) in assay [5]. Besides, the Potency in [6] is 23.9 µM (active). Moreover, the Potency entry in assay [9] and in assay [7] was “inactive” each time.
With `[Cl][Bi]([Cl])([c]1ccccc1)([c]1ccccc1)[c]1ccccc1`, the Potency is 10.9 µM (active) in assay [1]; 1.94 µM (active) in [2]; 27.4 µM (active) in [3]; 10.9 µM (active) in assay [4]; 6.88 µM (active) in [8]; 7.71 µM (active) in [10]. Besides, the Potency is 4.87 µM (active) in assay [5] and 24.4 µM (active) in assay [6]. In assay [7], the Potency entry is “inactive”.
For the compound `CCCN(CCC)c1c([N+](=O)[O-])cc(C(F)(F)F)c(N)c1[N+](=O)[O-]`, the Potency in [1] was 48.9 µM (active); in assay [2] it was 19.4 µM (active); in assay [3], 54.8 µM (active); in assay [8], 48.9 µM (active); in [5], 54.8 µM (active); in assay [6], 54.8 µM (active). Also, the Potency result in assay [9] and in assay [7] was “inactive” each time.
On to `CC(=O)SC[C@@H](Cc1ccccc1)C(=O)NCC(=O)OCc1ccccc1`, for which the Potency entry in assay [1], in assay [4], in assay [8], in [10], in [5] and in assay [9] was “inactive” each time. In addition, the Potency result in [6] and in [7] was “inactive” throughout. The max response in [2] is 0.0146%.
